# Measured values taken from PubChem BioAssay AID489025 (Southern Research Specialized Biocontainment Screening …, 2010).
# Screen size: about 2,300 compounds; about 790 (34%) were called active. The rule behind the calls is not given here. The list shows a part of the results. Entries with a potency or affinity are not part of this list.
# Assay: THP-1 cell cytotoxicity, dose response, cytotoxicity control for non-replicating M. tuberculosis project (AID 489025)
# Conditions: THP-1 cell viability; series mostly up to 40 µM; viability: at the top concentration
row,SMILES,viability
1,O=C(Nc1ccccn1)c1ccc(C(=O)c2ccccc2)cc1,86.9% (inactive)
2,O=C(Nc1cccnc1)c1ccc(-c2ccc(Cl)cc2)o1,78% (inactive)
3,CCCOC(=O)c1ccc(NC(=O)c2ccc(Br)o2)cc1,70.8% (inactive)
4,CC(C)(C)c1ccc(OCCC(=O)OCC(=O)NC2CC2)cc1,97.6% (inactive)
5,O=C(NC1CCOc2ccccc21)c1ccc(Cl)nc1 (configuration not stated),104% (inactive)
6,Cc1ccccc1-n1nnc2c(=O)oc3ccccc3c21,117% (inactive)
7,NC(=O)C1CCN(C2CC(=O)NC2=O)CC1 (configuration not stated),125% (inactive)
8,O=C(c1cc2ccccc2o1)c1nc2c(n1O)CCCCC2,101% (inactive)
9,O=C(Nc1ncc(Cc2ccccc2)s1)C1=NCCN1,101% (inactive)
10,CCOC(=O)Cc1ccc(NCc2ccc(Cl)cc2)cc1,82.2% (inactive)
11,CCOC(=O)Cc1cc(=O)n2[nH]cc(-c3ccc(Cl)cc3)c2n1,87.2% (inactive)
12,CCOC(=O)C1(O)CC(C)=NN1C(=O)c1cccc(Br)c1 (configuration not stated),88.5% (inactive)
13,CCOC(=O)c1c(C)nc2c3ccccc3ccn12,113% (inactive)
14,O=C1CC(N2CCN(c3ccccc3)CC2)C(=O)N1CCc1ccccc1 (configuration not stated),97.6% (inactive)
15,CCOc1ccc(NC(=O)COC(=O)C2(C)CC2(Cl)Cl)c([N+](=O)[O-])c1 (configuration not stated),94.1% (inactive)
16,Cc1ccc(Sc2ncccc2N)cc1,104% (inactive)
17,Cc1ccc2oc(=O)c3cc(C(=O)NCCCN4CCCCCC4)sc3c2c1,80.9% (inactive)
18,O=C(NCCCN1CCOCC1)c1ccc(CSc2ccc(Cl)cc2)cc1,71.3% (inactive)
19,CC(=O)N1CCC(=NNC(=O)c2cccs2)CC1,112% (inactive)
20,Cc1cccc(CSc2nnc(-c3ccco3)o2)c1,94.8% (inactive)
21,C#CCSc1nnc(-c2ccc(O)cc2)o1,112% (inactive)
22,C#CCSc1nnc(-c2ccc([N+](=O)[O-])cc2)o1,92.9% (inactive)
23,CCOc1ccc(CC(=O)N2N=C(C)CC2(O)C(F)(F)F)cc1 (configuration not stated),103% (inactive)
24,O=C(CNC1CCCC1)Nc1ccc(N2CCCCCC2)cc1,91.9% (inactive)
25,COc1cc(N=c2ssnc2Cl)cc(OC)c1,117% (inactive)

row,SMILES,viability
1,N#Cc1ccc(N=c2ssnc2Cl)cc1,112% (inactive)
2,CC(=O)Nc1ccc(NC(=O)[C@@H]2CCCC[C@@H]2C(=O)O)cc1,85.2% (inactive)
3,CC(C)N=C1SC(CC(=O)Nc2ccccc2)C(=O)N1C(C)C (configuration not stated),85.1% (inactive)
4,CC(C)(C)c1ccc(C(=O)N2CCCC2)s1,90.3% (inactive)
5,CC1(C)OC(c2ccccc2)=C/C(=C\C=N\NC(=O)c2ccncc2)O1,75.6% (inactive)
6,Cc1ccc(NC(=O)CCSc2nnc(-c3ccco3)o2)cc1,104% (inactive)
7,O=C1/C(=C/c2ccco2)CCC1C1CCCC1 (configuration not stated),98% (inactive)
8,COc1ccc(CC(=O)Nc2nccs2)cc1OC,105% (inactive)
9,O=C(Oc1ccc(/C=N/O)cc1)c1ccccc1Cl,115% (inactive)
10,N/C(=N\OC(=O)c1cccc2ccccc12)c1cccnc1,121% (inactive)
11,O=[N+]([O-])c1ccc2nc(SCc3cn4ccccc4n3)[nH]c2c1,123% (inactive)
12,N/N=C(/Cc1nc2ccccc2[nH]1)c1ccc([N+](=O)[O-])cc1,104% (inactive)
13,O=C(Nc1nc2ccccc2[nH]1)c1cccc([N+](=O)[O-])c1,106% (inactive)
14,Cc1ccc(-c2nnc(Cc3ccc([N+](=O)[O-])cc3)o2)cc1,95.5% (inactive)
15,Cc1ccc2cc3c(nc2c1)OCC3,108% (inactive)
16,Fc1ccc(N2CCN(Cc3nnc(-c4ccccc4)o3)CC2)cc1,105% (inactive)
17,O=C1CCCCC1Sc1nnc(-c2ccc3c(c2)OCO3)o1 (configuration not stated),107% (inactive)
18,O=C(COC(=O)c1ccccc1Cl)NCCC1=CCCCC1,93.1% (inactive)
19,Cc1ccc2c(C)ccc(O)c2n1,123% (inactive)
20,CN1C(=O)CC(N2CCC(c3nc4ccccc4s3)CC2)C1=O (configuration not stated),97.2% (inactive)
21,FC(F)(F)c1ccc(NCCc2ccccc2)nc1,98% (inactive)
22,CN(C)/C=C1/C(=O)N(c2ccc([N+](=O)[O-])cc2)N=C1c1ccccc1,101% (inactive)
23,Cc1cc(C)n2nc(N)c(N=Nc3ccccc3)c2n1,95.3% (inactive)
24,S=C1CN=C(c2ccccc2)c2cc(Cl)ccc2N1,90.6% (inactive)
25,CC(C)c1ccc(N2C(=O)CC(Sc3ncn[nH]3)C2=O)cc1 (configuration not stated),98.1% (inactive)

row,SMILES,viability
1,CCOC(=O)COn1c2c(c3c4no[n+]([O-])c4ccc31)CCCC2,123% (inactive)
2,CN(C)CCNc1c2c(c(C#N)c3nc4ccccc4n13)CCCC2,99.4% (inactive)
3,CC1=NN(c2ccccc2)C(=O)C1C(=O)c1ccccc1 (configuration not stated),76.9% (inactive)
4,Oc1ccccc1CN1CCCC(N2CCN(c3cccc(C(F)(F)F)c3)CC2)C1 (configuration not stated),73.8% (inactive)
5,N=C1/C(=C/c2ccc(OC(=O)c3ccco3)cc2)C(=O)N=C2SC=CN12,108% (inactive)
6,CCc1ccc(C2=C/C(=C/c3cccnc3)C(=O)O2)cc1,126% (inactive)
7,Cc1ccc(OCC(=O)OCc2c(C)noc2C)cc1C,123% (inactive)
8,CCOc1ccc(NC(=O)COc2ccc3c(c2)OCO3)cc1,103% (inactive)
9,O=C(COC(=O)c1ccccc1Br)Nc1ccccc1F,107% (inactive)
10,O=C(CCNc1ccc(Cl)cc1)c1cccs1,102% (inactive)
11,Cc1occc1-c1nnc(-c2cc([N+](=O)[O-])cc([N+](=O)[O-])c2)o1,97.4% (inactive)
12,Cc1cc(NC(=O)c2cc([N+](=O)[O-])cc([N+](=O)[O-])c2)no1,111% (inactive)
13,CCOC(=O)c1ccc(N=C(CC)c2c(O)n(C)c(=O)n(C)c2=O)cc1,86.7% (inactive)
14,O=C1OC(/C(=C\Nc2cc(Cl)ccc2O)[N+](=O)[O-])c2ccccc21 (configuration not stated),81.6% (inactive)
15,CS(=O)(=O)Cc1nc2ccccc2oc1=O,100% (inactive)
16,COc1cccc2cc(-c3nc4ccccc4o3)c(=O)oc12,97.5% (inactive)
17,O=C(OCC(=O)N1CCCC1)c1cc(Br)ccc1Cl,121% (inactive)
18,CC12CC3CC(C)(C1)CC(C(=O)N1CCCC1)(C3)C2,84.4% (inactive)
19,CCOc1ccc(Cn2c(=O)oc3ccccc32)cc1,113% (inactive)
20,CCOC(=O)COc1ccc2c(c1)c(C(C)=O)c(C)n2Cc1ccccc1,90% (inactive)
21,OC(COc1ccc2ccccc2c1Br)Cn1ccnc1 (configuration not stated),74.6% (inactive)
22,OC(COc1ccccc1Cl)CN1CCN(CC(O)COc2ccccc2Cl)CC1 (configuration not stated),87.5% (inactive)
23,O=C(COc1ccccc1)NCCSCc1ccc(Cl)cc1,90.7% (inactive)
24,O=C(OCC#CCSc1nnc(-c2ccncc2)o1)c1cccs1,113% (inactive)
25,COc1ccc(COc2cccc(C=O)c2)cc1,80.7% (inactive)

row,SMILES,viability
1,CCOC(=O)Cc1csc(NC(=O)COc2ccc3c(c2)CCC3)n1,92.2% (inactive)
2,CCCCn1c(=O)c(C(=O)Nc2nnc(C(C)C)s2)c(O)c2ccccc21,73.7% (inactive)
3,CCCNC(=O)N1CCC(c2ccc3c(c2)OCO3)CC1,89.1% (inactive)
4,CCOC(=O)C1CCCc2c1[nH]c1c(C(N)=O)cccc21 (configuration not stated),96.1% (inactive)
5,O=C(OCC#CCSc1nc2ccccc2o1)c1ccco1,98.9% (inactive)
6,O=C(COC(=O)c1cc(Cl)ccc1O)c1ccc2c(c1)OCO2,121% (inactive)
7,C/C(=N\O)c1cc(Cl)ccc1O,87.7% (inactive)
8,CCOC(=O)COc1ccc2c(=O)cc(-c3ccccc3)oc2c1,110% (inactive)
9,CN(C)c1ccc(/C=C2\N=C(C(C)(C)C)OC2=O)cc1,120% (inactive)
10,O=C(OCc1cccc([N+](=O)[O-])c1)c1ccc2ccccc2n1,106% (inactive)
11,O=c1c2c([N+](=O)[O-])cc([N+](=O)[O-])cc2nc2ccccn12,99.5% (inactive)
12,CSc1ccc(CNc2ncc(-c3cccc([N+](=O)[O-])c3)n2C)cc1,81.1% (inactive)
13,N[C@@H](Cc1ccccc1)c1nnc(SC/C=C/c2ccccc2)o1,112% (inactive)
14,O=C(Nc1nnc(-c2ccc3c(c2)CCCC3)o1)c1c(F)cccc1F,102% (inactive)
15,O=C(COc1ccccc1)Nc1nnc(-c2ccc3c(c2)CCCC3)o1,93.5% (inactive)
16,CCOc1ccccc1C(=O)OCC(=O)Nc1nnc(-c2ccccc2)o1,114% (inactive)
17,Cc1cccc(C(=O)Nc2nnc(-c3cccnc3)o2)c1,92.7% (inactive)
18,CCOc1ccc(C(=O)Nc2nnc(C3=COCCO3)o2)cc1,92.9% (inactive)
19,CCOc1ccc(-c2nnc(NC(=O)CCCOc3cccc(C)c3)o2)cc1,84.1% (inactive)
20,COc1ccc(C(=O)COC(=O)c2ccccc2O)c(OC)c1,89.7% (inactive)
21,O=Cc1ccc(OC2OCCOC2Oc2ccc(C=O)cc2)cc1 (configuration not stated),120% (inactive)
22,O=C(CCN1CCN(C/C=C/c2ccccc2)CC1)Nc1ccc(Cl)cc1,76% (inactive)
23,COc1ccccc1C(=O)OCC(=O)Nc1ccc(Cl)cn1,93.5% (inactive)
24,C=CCOC(=O)c1ccc(-n2cnc(C)n2)nc1,91.4% (inactive)
25,NC(=O)CN1CCN(C2CC(=O)N(CCc3ccccc3)C2=O)CC1 (configuration not stated),109% (inactive)

row,SMILES,viability
1,COc1cccc(C(=O)OCC(=O)Nc2nnc(-c3ccccc3)o2)c1,79.2% (inactive)
2,O=C(Nc1nnc(-c2ccc(Cl)cc2)o1)C1=COCCO1,85.3% (inactive)
3,Cc1ccc(C(=O)Nc2nnc(-c3ccncc3)o2)cc1,83.7% (inactive)
4,O=C(Nc1nnc(-c2ccc(Cl)cc2)o1)c1cccc(N2C(=O)CCC2=O)c1,108% (inactive)
5,O=C(COc1ccccc1)Nc1nnc(-c2ccc(Cl)cc2)o1,93.5% (inactive)
6,O=C(COC(=O)CC12CC3CC(CC(C3)C1)C2)Nc1cccnc1Cl,112% (inactive)
7,CCc1ccc(N=CC2=C(O)CC(c3ccco3)CC2=O)cc1 (configuration not stated),107% (inactive)
8,C(=C\c1ccccc1)/CSc1nc2ncccc2[nH]1,80.8% (inactive)
9,CCOC(=O)c1ccc(COC(=O)c2ccc(-c3nnc(-c4ccccc4)o3)cc2)o1,77.6% (inactive)
10,CCOC(=O)C1CCCN(Cc2ccc(OCc3ccccc3)cc2)C1 (configuration not stated),91.6% (inactive)
11,CCOC(=O)C1CCN(Cc2ccc(-c3ccccc3)cc2)CC1,124% (inactive)
12,CCC(=O)c1ccc(OCc2ccc(C(=O)OC)cc2)cc1,86.5% (inactive)
13,COc1ccccc1N=Cc1nc(-c2ccccc2)oc1OC(C)=O,101% (inactive)
14,Brc1ccc(OCCCCN2CCCCC2)cc1,95.6% (inactive)
15,CN(CCOCCOc1ccc(F)cc1)Cc1ccccc1,92.2% (inactive)
16,Cc1ccc(NC(=O)ON=C2CCCC2)cc1,83.5% (inactive)
17,O=C(COc1ccc(Cl)cc1)Nc1ccc2[nH]ncc2c1,86.3% (inactive)
18,Cc1ccc(NC(=O)COc2ccccc2)cc1Cl,104% (inactive)
19,CCOc1ccccc1OC(=O)c1cc2ccccc2oc1=O,97.5% (inactive)
20,Cc1cccc(OCCCCc2c(C)n[nH]c2C)c1,70.5% (inactive)
21,Cc1ccc(C(=O)NCCOc2cccc(C)c2)cc1,82.8% (inactive)
22,CCCCOC(=O)c1ccc(OC(=O)c2cccnc2)cc1,86.3% (inactive)
